Assay outcomes (PubChem BioAssay)
HT1080 IDH1KD tx: qHTS for induction of synthetic lethality in tumor cells producing 2HG: qHTS for the HT-1080-IDH1KD cell line; HT-1080 IDH1 knockdown viability, ATP luminescence, 48 h; Potency, µM (titrated, usually from 46.1 µM), for inactives: top-dose activity, negative = toxicity, actives largely listed as cytotoxic; hit rate 2% among 360,000;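 also: potency is read from the fitted curve at half-maximal effect; 0% = DMSO wells and -100% = cell-free medium wells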
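In this qHTS, HT-1080 cells depleted of IDH1 are exposed for 48 h at 37 °C to compound titrations. Toxicity is scored from CellTiter-Glo luminescence, with DMSO as full viability and medium alone as none.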
HT1080-NT tox: qHTS for induction of synthetic lethality in tumor cells producing 2HG: qHTS for the HT-1080-NT fibrosarcoma cell line. HT-1080-NT fibrosarcoma viability, CellTiter-Glo ATP luminescence, 48 h. Potency, µM (doses to about 46.1 µM), without a hit: at the top dose activity, negative = less viability, most hits filed as cytotoxic. hit rate 1.6% among 360,000;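 also: NT is the 2HG producing partner of a matched IDH1 knockdown line; potency is read from the fitted curve at half-maximal effect; 0% = DMSO-treated cells and -100% = media-only wells without cells; nearly all actives have a fitted effect of over 55% in size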
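A 48-hour cytotoxicity screen used HT-1080-NT cells plated 2 hours before compound delivery. ATP-based CellTiter-Glo luminescence measured viability, normalized to DMSO and no-cell controls.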
IL1B secr inh: qHTS for Inhibitors of Inflammasome Signaling: IL-1-beta AlphaLISA Primary Screen. activity change, % at 57.5 µM. THP-1 LPS/ATP IL-1B secretion, AlphaLISA, 16 h; stronger effect = lower value. hit rate 4.7% among 360,000; in the data active = activity change below about -50%; inconclusive = mostly about -30% to -49%
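THP-1 cells pretreated 1 hr with compounds (up to 57.5 uM final), then stimulated with LPS (250 ng/mL final) plus ATP (1.25 mM final); secreted IL-1B measured by AlphaLISA after 16 hr, decreased signal indicating inhibition.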
ALOX12 inh: Primary qHTS assay for inhibitors of human arachidonate 12S-lipoxygenase (ALOX12): Round 2; Polyunsaturated fatty acid lipoxygenase ALOX12 (Homo sapiens), P18054; purified 12hLO, xylenol orange hydroperoxide absorbance; Potency, µM (titrated, usually from 108 µM), inactives show at the highest dose activity change, negative = inhibition, hits mostly inhibitors; hit rate 1.1% among 580,000; also: potency is read from the fitted curve at half-maximal effect
Target sequence (P18054 whole entry, looked up): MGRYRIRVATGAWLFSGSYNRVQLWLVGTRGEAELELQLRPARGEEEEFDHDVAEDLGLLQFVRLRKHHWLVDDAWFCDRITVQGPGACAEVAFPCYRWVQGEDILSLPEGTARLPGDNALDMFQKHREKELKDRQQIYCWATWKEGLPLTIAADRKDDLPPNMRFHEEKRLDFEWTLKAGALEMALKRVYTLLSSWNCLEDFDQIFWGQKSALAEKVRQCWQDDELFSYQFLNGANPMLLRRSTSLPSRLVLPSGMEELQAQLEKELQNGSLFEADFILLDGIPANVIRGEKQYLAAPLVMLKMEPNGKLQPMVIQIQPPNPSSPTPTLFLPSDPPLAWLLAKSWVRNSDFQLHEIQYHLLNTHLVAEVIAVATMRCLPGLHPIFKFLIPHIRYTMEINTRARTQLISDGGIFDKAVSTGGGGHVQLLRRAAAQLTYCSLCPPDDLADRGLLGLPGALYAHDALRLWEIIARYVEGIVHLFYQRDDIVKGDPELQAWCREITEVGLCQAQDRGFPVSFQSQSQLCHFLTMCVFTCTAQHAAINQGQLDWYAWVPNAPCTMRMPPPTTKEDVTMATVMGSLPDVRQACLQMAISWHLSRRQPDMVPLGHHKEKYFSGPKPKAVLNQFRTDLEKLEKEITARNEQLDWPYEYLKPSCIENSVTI
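Purified human 12hLO (150 nM final) in 25 mM Hepes, 0.01% Triton X-100, pH 7.0 was preincubated 15 min at room temperature with compound. Then 40 uM arachidonic acid was added, 30 min. Hydroperoxide was read by Fe-XO absorbance ratio 573/405 nm.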
TDP1 cell CPT: qHTS for Inhibitors of human tyrosyl-DNA phosphodiesterase 1 (TDP1): qHTS in cells in presence of CPT. chicken DT40 Tdp1-/-;hTDP1 cells + 20 nM CPT, ATP luminescence, 48 h. Potency, µM (doses to about 46.2 µM), without a hit: at the highest dose activity change, negative = growth inhibition, hits mostly inhibitors. hit rate 12% among 420,000. AID 686979, 2013; also: potency is read from the fitted curve at half-maximal effect; nearly all actives have a fitted effect of over 55% in size
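Chicken DT40 Tdp1-/- cells complemented with human TDP1, 400 cells/well, exposed to compounds plus 20 nM camptothecin for at least 48 h at 37 C; viability read as ATP content by CellTiter-Glo luminescence.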
TDP1 cell noCPT: qHTS for Inhibitors of human tyrosyl-DNA phosphodiesterase 1 (TDP1): qHTS in cells in absence of CPT; hit rate 15% among 420,000; Potency, µM (series often up to 46.2 µM), for the others: top-dose activity change, negative = growth inhibition, most hits filed as inhibitors; DT40 Tdp1-/- hTDP1 cells, no CPT, ATP luminescence, 48 h; also: potency is read from the fitted curve at half-maximal effect; nearly all actives have a fitted effect of over 55% in size
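Camptothecin absent (DMSO only). Human TDP1-complemented DT40 knockout cells, 400 cells/well, 37 °C for minimum 48 hr; ATP measured via CellTiter-Glo, 30 min dark incubation, luminescence.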
The depositor's hits bear a star; ? = inconclusive; . = no result given; [ ] = dose if it differs, or a comment. Only a selection was taken, and hits are over-represented in it overall. Unless noted, calls follow the shape of the dose curve; as a rule, active = well fitted curve in the direction sought with a large enough effect; inconclusive = small, poorly fitted or top-dose-only effect, or another doubt; inactive = no such curve, though single readings can be large; an effect the other way counts as inactive or inconclusive. Unless noted, % is scaled to controls: 0 for no effect and ±100 for the full control effect.

SMILES	HT1080 IDH1KD tx	HT1080-NT tox	IL1B secr inh	ALOX12 inh	TDP1 cell CPT	TDP1 cell noCPT
O=C(NCC1CCCO1)C(C(=O)c1ccc(F)cc1)n1ccccc1=O (stereo not given)	0.8%	1.1%	-8.0	?	?	23.1µM*
O=C(c1ccc(Cn2cncn2)o1)N1CCCCCC1c1nnc(-c2ccccc2)o1 (stereo not given)	.	.	.	12.5%	.	.
NS(=O)(=O)c1ccc(N=Nc2c(O)ccc3ccccc23)cc1	0.8%	?	-29.4	-13.6%	-12.7%	?
Cc1ccc(Cl)c(OCC(=O)Nc2sc3c(c2C(=O)N2CCOCC2)CCCC3)c1	.	.	.	-0.1%	.	.
CN1CCC2(C1)CN(CC1CCOCC1)c1ccc(C(=O)Nc3ccccc3)cc12 (stereo not given)	.	.	.	38.3%[176 µM]	.	.
COc1cccc(CNC(=O)CCCn2nc(C)c3sc4ccccc4c3c2=O)c1	.	.	.	0.0%	16.4µM*	?
O=C(CCc1ccccc1)Nc1cc(C(F)(F)F)ccc1Cl	-2.4%	1.1%	-14.8	4.7%	9.2%	-7.7%
CCn1c(SCC(=O)Nc2ccc3c(c2)c2ccccc2n3CC)nnc1-c1ccco1	0.0%	?	2.9	11.2µM*	-17.3%	-7.3%
O=c1c2nc(OCc3ccc(C(F)(F)F)cc3)ccc2ncn1C1CC1	.	.	.	17.0%[176 µM]	.	.
Nc1nc2nc(-c3ccccc3)cc(C(F)(F)F)c2s1	?	-28.2%	-72.8*	-1.4%	?	?
COC(=O)c1sc(=S)n(-c2cc(F)ccc2F)c1N	-16.5%	-17.8%	-7.2	?	14.6µM*	?
O=C(NNc1ccccc1[N+](=O)[O-])Nc1ccccc1	-2.4%	0.7%	0.0	-27.5%	14.6µM*	?
COc1cc(-c2nnc3sc(Cc4ccccc4)nn23)cc(OC)c1OC	-25.6%	-9.8%	99.9	?	20.6µM*	?
COc1ccc(OCc2nc(C3CN(C(=O)c4ccc(C)nc4)C3)no2)cc1	.	.	.	62.9%	.	.
CC(=O)/C=C/C1C(C)=CCCC1(C)C (stereo not given)	.	.	.	5.8%[176 µM]	.	.
O=C(COc1ccc(/C=N/NS(=O)(=O)c2ccccc2)cc1)NCc1ccccc1	1.5%	0.2%	4.5	155.3%	0.3%	-28.3%
CCN(C(=O)/C=C/c1cc(OC)c(OC)c(OC)c1)C1CCCCC1	1.1%	-1.1%	-11.3	-31.8%	?	?
